The source of these data is ChEMBL document CHEMBL3988442, “University of Dundee, Small-Polar-MMV Screening Library” (2021).

For some assays here: Entries with a potency or affinity are not part of this list.

Holding throughout (parameters): scale not given: direction of the effect not stated beside the values
For assay [1], the target named is Protein translocase subunit SecA (Escherichia coli (strain K12)) (UniProt P10408). Kind of assay: Assay to Identify E. coli SecA ATPase Inhibitors. In kind it is functional. The settings on record: 30 µM.
For assay [2], the target named is T1, Ubiquitin-activating enzyme e1, putative (Leishmania donovani (strain BPK282A1)) (UniProt E9BSI1).
T1 sequence (whole entry): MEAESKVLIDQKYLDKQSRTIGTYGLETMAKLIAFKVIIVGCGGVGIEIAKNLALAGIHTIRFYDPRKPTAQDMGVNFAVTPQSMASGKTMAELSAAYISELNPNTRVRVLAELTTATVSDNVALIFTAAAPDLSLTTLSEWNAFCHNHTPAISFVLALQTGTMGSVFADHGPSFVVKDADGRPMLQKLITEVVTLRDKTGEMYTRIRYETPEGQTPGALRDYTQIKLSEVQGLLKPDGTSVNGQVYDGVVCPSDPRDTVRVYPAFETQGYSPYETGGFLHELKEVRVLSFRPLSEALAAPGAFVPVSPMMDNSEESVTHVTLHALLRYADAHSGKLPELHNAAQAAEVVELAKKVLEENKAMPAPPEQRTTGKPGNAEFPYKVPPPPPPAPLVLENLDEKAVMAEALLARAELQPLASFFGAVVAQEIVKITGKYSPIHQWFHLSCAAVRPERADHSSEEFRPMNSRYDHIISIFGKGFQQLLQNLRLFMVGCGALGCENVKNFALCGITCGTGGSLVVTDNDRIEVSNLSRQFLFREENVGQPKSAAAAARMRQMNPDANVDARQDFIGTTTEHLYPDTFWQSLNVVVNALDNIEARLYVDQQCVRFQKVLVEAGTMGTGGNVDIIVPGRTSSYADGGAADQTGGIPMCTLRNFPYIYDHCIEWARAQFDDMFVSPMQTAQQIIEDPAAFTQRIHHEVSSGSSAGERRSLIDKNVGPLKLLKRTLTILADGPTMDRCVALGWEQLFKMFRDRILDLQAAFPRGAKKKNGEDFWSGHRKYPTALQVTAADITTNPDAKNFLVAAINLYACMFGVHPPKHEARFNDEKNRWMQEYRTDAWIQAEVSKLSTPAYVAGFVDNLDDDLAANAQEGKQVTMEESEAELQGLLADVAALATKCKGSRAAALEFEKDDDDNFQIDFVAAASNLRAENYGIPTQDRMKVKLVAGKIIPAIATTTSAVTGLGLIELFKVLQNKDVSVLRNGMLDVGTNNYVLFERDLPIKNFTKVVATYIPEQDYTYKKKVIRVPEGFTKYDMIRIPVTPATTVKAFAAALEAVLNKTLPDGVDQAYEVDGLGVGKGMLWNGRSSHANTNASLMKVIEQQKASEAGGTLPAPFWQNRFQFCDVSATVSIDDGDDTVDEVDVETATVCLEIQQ
As to the kind of experiment: Leishmania donovani Ubiquitin Activating Enzyme (LdE1). Format: functional. The settings on record: 30 µM.

Assay [3] has as its target AMP-activated protein kinase, AMPK (Homo sapiens) (UniProt P54646+O43741+P54619+Q9UGJ0+Q9Y478+Q13131+Q9UGI9). As to the kind of experiment: AMP-dependent Kinase enzyme assay. An in vitro enzyme assay that detects ADP turnover that is directly proportional to AMPK activity. This uses naive AMPK that is activated during the assay with MK-8722. Format: functional. The settings on record: 30 µM.

The target of assay [4] is Sialic acid-binding Ig-like lectin 9 (Homo sapiens) (UniProt Q9Y336). As to the kind of experiment: Hs-Siglec9 ALPHAscreen SOP 20170721. The settings on record: 10 µM.
The next assay deals with Trypanosoma cruzi. As to the kind of experiment: Trypanosoma cruzi phosphomannomutase and mannose-1-phosphate guanylyltransferase assay. In kind it is functional. The settings on record: 10 µM.
Assay [5] has as its target T2, Arginase-2, mitochondrial (Homo sapiens) (UniProt P78540).
T2 sequence (whole entry): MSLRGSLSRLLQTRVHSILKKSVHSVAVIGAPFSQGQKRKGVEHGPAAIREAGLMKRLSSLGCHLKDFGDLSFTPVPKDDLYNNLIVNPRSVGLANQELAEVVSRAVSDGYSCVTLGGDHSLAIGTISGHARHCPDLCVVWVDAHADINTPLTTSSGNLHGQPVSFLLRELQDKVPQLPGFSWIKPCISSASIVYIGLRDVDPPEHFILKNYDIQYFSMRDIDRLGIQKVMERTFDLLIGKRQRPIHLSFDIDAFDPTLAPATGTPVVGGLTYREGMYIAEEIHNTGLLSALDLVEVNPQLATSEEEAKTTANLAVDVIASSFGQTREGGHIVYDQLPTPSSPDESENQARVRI
Kind of assay: in vitro enzyme assay to detect the production of urea directly proportional to the activity of Arginase II. Note: in the data most compounds retested in dose-response had high values. The settings on record: 33.3 µM. In kind it is functional.

For assay [6], the target named is T3, Proteasome subunit beta (Trypanosoma cruzi) (UniProt O96673).
T3 sequence (whole entry): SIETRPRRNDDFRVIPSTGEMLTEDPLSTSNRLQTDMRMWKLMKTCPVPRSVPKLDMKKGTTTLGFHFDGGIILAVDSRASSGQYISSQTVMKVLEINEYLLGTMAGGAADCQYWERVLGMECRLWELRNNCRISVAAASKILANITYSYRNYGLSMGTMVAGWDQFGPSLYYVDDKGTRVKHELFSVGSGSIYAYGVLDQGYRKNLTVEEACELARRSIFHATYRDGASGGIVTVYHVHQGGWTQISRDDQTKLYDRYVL
As to the kind of experiment: Trypanosoma cruzi proteasome chymotrypsin-like activity (TcProtChymo) assay. Note: in the data most compounds retested in dose-response had high values. In kind it is functional. The settings on record: 9.37 µM.

The species named for the next assay is Homo sapiens. As to the kind of experiment: To identify inhibition of the IFN signalling (Jak-Stat) pathway via expression of an eGFP reporter gene under the control of an IFN-stimulated response element (ISRE) containing MxA promoter. The settings on record: 30 µM. Format: functional. Background: Reporter assays use an easily measured gene product as a stand-in for the process of interest.

The target of assay [7] is T4, Tyrosyl-tRNA synthetase, putative (Trypanosoma cruzi (strain CL Brener)) (UniProt Q4DSP6).
T4 sequence (whole entry): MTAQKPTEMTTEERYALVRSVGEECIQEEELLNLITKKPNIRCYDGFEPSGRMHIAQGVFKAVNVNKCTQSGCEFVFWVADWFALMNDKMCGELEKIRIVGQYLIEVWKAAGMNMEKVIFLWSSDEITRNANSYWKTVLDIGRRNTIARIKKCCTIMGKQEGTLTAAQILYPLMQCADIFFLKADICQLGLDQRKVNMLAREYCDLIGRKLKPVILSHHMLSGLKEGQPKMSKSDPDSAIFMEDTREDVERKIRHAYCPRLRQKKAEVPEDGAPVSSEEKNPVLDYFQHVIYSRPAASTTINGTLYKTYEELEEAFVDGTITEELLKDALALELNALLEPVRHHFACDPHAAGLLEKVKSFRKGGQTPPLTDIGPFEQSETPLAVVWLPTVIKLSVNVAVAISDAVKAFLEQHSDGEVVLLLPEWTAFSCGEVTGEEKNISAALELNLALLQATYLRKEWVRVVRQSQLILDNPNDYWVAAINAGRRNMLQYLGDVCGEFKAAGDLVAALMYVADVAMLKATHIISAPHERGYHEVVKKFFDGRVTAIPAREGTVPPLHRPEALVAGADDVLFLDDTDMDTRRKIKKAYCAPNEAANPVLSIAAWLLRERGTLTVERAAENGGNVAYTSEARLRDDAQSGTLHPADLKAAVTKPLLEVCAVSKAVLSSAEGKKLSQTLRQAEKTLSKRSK
As to the kind of experiment: Trypanosoma cruzi tyrosyl tRNA synthetase (TcYRS) _High Tyrosine SOP. Note: in the data most compounds retested in dose-response had high values. In kind it is functional. The note with it: 30 µM.

The target in assay [8] is T4, Tyrosyl-tRNA synthetase, putative (Trypanosoma cruzi (strain CL Brener)). Kind of assay: Trypanosoma cruzi tyrosyl tRNA synthetase (TcYRS) SOP. Format: functional. The note with it: 30 µM.
The target in assay [9] is Chromo domain-containing protein 1 (Saccharomyces cerevisiae (strain ATCC 204508 / S288c) (Baker's yeast)) (UniProt P32657). Kind of assay: ScCHD-1 Enzyme Inhibition Assay. Note: in the data most compounds retested in dose-response had high values. In kind it is functional. The note with it: 30 µM.
Chain of Chromo domain-containing protein 1 (Saccharomyces cerevisiae (strain ATCC 204508 / S288c) (Baker's yeast)) (P32657 whole entry, the tested form may be a part): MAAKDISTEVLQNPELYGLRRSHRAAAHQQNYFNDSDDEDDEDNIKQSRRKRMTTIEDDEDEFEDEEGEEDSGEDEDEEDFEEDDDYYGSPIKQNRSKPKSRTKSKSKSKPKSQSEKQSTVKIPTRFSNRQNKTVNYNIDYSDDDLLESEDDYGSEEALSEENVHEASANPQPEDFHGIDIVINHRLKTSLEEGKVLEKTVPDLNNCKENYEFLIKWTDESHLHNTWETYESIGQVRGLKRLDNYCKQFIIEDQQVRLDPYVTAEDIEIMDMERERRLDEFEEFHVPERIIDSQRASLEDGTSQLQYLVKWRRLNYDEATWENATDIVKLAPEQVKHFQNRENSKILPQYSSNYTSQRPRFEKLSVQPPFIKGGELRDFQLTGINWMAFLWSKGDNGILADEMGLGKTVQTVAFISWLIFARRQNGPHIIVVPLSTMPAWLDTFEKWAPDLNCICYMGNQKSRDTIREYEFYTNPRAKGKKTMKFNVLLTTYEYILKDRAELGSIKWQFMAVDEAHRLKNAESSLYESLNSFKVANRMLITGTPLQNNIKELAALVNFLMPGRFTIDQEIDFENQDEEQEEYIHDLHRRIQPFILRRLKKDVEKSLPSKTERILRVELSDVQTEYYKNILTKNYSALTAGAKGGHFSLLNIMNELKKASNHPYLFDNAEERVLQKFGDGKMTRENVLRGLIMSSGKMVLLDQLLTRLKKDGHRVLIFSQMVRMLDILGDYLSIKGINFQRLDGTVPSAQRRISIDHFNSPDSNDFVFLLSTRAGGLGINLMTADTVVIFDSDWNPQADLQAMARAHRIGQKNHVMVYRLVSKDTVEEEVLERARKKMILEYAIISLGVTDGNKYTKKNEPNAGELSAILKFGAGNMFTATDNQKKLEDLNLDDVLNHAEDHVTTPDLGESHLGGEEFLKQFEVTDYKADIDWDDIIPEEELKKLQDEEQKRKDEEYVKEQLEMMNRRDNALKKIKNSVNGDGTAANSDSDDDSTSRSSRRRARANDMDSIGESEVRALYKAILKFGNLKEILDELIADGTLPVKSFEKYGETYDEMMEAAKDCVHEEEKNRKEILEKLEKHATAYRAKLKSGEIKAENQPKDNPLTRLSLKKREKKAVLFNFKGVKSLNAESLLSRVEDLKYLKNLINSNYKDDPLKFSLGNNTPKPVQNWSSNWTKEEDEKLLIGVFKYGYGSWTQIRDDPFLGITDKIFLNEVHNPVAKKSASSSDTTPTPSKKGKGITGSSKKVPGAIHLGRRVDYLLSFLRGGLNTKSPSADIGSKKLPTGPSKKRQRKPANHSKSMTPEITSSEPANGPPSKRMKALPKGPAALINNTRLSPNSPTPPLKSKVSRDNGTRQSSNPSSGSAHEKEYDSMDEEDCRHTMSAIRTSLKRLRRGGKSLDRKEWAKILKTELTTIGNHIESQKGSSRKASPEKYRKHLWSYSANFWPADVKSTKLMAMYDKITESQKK

Chain of Protein translocase subunit SecA (Escherichia coli (strain K12)) (P10408 whole entry): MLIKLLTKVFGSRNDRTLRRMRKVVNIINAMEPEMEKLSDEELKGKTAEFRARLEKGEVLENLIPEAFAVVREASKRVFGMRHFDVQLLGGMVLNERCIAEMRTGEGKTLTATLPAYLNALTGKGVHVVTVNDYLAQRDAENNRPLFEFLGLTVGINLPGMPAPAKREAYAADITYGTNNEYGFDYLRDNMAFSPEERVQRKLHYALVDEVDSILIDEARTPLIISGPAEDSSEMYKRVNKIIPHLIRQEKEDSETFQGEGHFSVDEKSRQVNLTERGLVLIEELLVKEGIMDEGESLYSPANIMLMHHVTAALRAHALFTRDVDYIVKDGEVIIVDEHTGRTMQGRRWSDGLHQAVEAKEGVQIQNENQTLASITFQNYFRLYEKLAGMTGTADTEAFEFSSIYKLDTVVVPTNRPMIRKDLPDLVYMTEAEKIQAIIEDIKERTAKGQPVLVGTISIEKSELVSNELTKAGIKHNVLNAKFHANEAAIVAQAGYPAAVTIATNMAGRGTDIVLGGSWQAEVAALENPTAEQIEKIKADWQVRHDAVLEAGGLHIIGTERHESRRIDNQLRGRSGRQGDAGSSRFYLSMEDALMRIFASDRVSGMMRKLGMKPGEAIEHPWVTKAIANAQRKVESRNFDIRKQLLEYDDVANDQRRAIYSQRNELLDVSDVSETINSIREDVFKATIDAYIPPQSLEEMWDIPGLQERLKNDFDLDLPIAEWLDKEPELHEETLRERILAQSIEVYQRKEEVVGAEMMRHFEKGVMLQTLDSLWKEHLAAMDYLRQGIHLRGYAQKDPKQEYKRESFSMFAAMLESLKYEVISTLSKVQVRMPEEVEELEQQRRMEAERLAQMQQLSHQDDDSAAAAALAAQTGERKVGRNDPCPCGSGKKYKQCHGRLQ
Chain of Sialic acid-binding Ig-like lectin 9 (Homo sapiens) (Q9Y336 whole entry): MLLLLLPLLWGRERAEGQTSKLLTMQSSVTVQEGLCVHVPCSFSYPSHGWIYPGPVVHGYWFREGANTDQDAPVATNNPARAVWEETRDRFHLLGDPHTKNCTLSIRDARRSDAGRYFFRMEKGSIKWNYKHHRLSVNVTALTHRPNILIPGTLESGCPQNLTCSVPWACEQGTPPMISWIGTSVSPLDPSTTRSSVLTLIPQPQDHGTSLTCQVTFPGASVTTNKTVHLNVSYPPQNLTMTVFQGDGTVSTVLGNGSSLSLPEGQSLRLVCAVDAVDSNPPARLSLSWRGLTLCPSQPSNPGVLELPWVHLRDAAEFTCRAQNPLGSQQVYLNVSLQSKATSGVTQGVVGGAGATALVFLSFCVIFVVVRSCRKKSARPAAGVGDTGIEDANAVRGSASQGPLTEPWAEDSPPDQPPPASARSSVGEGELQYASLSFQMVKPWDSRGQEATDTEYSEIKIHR

Regarding `CCN(CC)C1CCN(C(=O)NCc2c(C)noc2C)CC1`, the Percent Effect in assay [1] was -3.56%; in [2] it was 5.48%; in assay [3], -3.43%; in assay [4], 2.27%; with Trypanosoma cruzi it was 0.198%; in assay [5], -3.59%. Further, the Percent Effect in [6] is 10.9%; in the assay listed under Homo sapiens, -3.14%; in [7], 7.29%; in [8], 13.6%; in [9], -1.04%.
Regarding `Cc1csc(CCCNC(=O)[C@H]2CNC[C@@H](C(=O)N3CCCC3)C2)n1`, the Percent Effect in [1] was -4.06%; in assay [2], 8.22%; in assay [3], 0.0773%; in assay [4], 8.38%; in the assay with Trypanosoma cruzi it was -1.39%; in [5], 0.399%. For the same molecule, the Percent Effect in [6] was 15.8%; in the assay filed under Homo sapiens it was -8.49%; in assay [7], 10.4%; in assay [8], 11.1%; in [9], -1.73%.
Regarding `N#Cc1cccc(S(=O)(=O)NC2CCN(Cc3ccccc3)C2=O)c1` (stereo not given), the Percent Effect is -2.71% in [1]; 12.7% in [2]; 0.264% in assay [3]; 4.28% in assay [4]; -4.44% with Trypanosoma cruzi; -6.84% in assay [5]. For the same molecule, the Percent Effect in [6] was 2.21%; in the assay filed under Homo sapiens it was 1.05%; in [7], 3.45%; in assay [8], 11.4%; in [9], -7.32%.
Take `NC(=O)c1cc(C2CCCN(C(=O)CCc3ccsc3)C2)n[nH]1` (stereo not given): the Percent Effect in assay [1] was -9.05%; in assay [2], 5.2%; in [3] it was 5.08%; in assay [4], -5.24%; in the assay with Trypanosoma cruzi, -5.43%; in assay [5] it was -1.78%. For the same molecule, the Percent Effect in [6] was -5.57%; in the assay filed under Homo sapiens, 30.9%; in [7], 3.88%; in [8] it was 7.32%; in assay [9], -4.93%.
Regarding `COc1c(C2CCCN2Cc2cc(C)no2)c(C)nn1C` (stereo not given), the Percent Effect in assay [1] is -1.92%; in [2] it was 8.11%; in assay [3], -4.61%; in assay [4], -2.24%; in the assay on Trypanosoma cruzi, -5.11%; in [5], 3.88%. In addition, the Percent Effect was 11.3% in [6]; 15.9% in the assay listed under Homo sapiens; 4.95% in [7]; 11% in assay [8]; -0.457% in assay [9].
Regarding `CCCc1nc(CN2CCOC(Cn3cncn3)C2)no1` (stereo not given), the Percent Effect in assay [1] was -1.95%; in assay [2], 11.4%; in assay [3], -5.09%; in assay [4], -4.75%; with Trypanosoma cruzi, -1.74%; in assay [5] it was 3.23%. In addition, the Percent Effect in [6] was 12.3%; in the assay listed under Homo sapiens, 18.7%; in assay [7] it was 3.12%; in assay [8] it was 10.1%; in [9], -24.9%.
Consider `Cc1csc(CNC(=O)NCC(O)c2cccc(Cl)c2)n1` (stereo not given), for which the Percent Effect in assay [1] was -1.7%; in [2], 8.11%; in assay [3] it was -4.44%; in [4], 1.18%; in the assay on Trypanosoma cruzi, 3.48%; in [5], -2.38%. The Percent Effect in assay [6] was 20.5%; in the assay filed under Homo sapiens, 24.4%; in assay [7], 3.7%; in [8] it was 12.2%; in assay [9], -0.155%.
As for `CCSCCNC(=O)C(c1cccc(F)c1)N(C)C` (stereo not given), the Percent Effect is -5.79% in assay [1]; 8.11% in [2]; -0.968% in assay [3]; -3.42% in assay [4]; -4.44% in the assay on Trypanosoma cruzi; -0.952% in assay [5]. The Percent Effect is 13.8% in [6]; 20.7% in the assay listed under Homo sapiens; 6.88% in assay [7]; 7.32% in assay [8]; -3.55% in assay [9].
Take `CC(=O)N1CC(=O)N(c2cnn(C)c2)CC12CCN(Cc1ccoc1)C2` (stereo not given): the Percent Effect in assay [1] was -1.18%; in assay [2] it was 5.41%; in [3], 1.2%; in assay [4] it was -0.95%; in the assay on Trypanosoma cruzi, 1.95%; in assay [5] it was 1.25%. Further, the Percent Effect is -1.61% in [6]; 5.16% in the assay filed under Homo sapiens; 2.97% in assay [7]; 11% in [8]; -1.77% in assay [9].
In the case of `COCCC(=O)N1CCN(CCN(C)C)c2ncccc2C1`, the Percent Effect in assay [1] is -3.66%; in [2], 5.2%; in assay [3], 4.52%; in assay [4], 2.96%; in the assay with Trypanosoma cruzi, -0.492%; in assay [5] it was -2.76%. Also, the Percent Effect in assay [6] is 9.48%; in the assay filed under Homo sapiens it was 0.361%; in assay [7], 4.3%; in assay [8] it was 8.64%; in [9], -1.22%.
